# Reference: PubChem BioAssay AID2284374 (EPA ToxCast)
# Inconclusive results are not listed. Calls of active or inactive are those of the source. How the source made its calls: active means hit-call score of the fitted dose curve at least 0.9, where 1 is the maximum; inconclusive means response in the unintended direction; inactive means score below 0.9.
# Biological target: human Peroxisome Proliferator-activated Receptor delta (PPARd), PPARD (gene 5467) (UniProt Q03181)
# Experiment: ERF_US_NR_hPPARD: Eurofins (ERF) Nuclear Receptor (NR) Cell Based Protein-Protein Interaction LeadHunter Assay for human Peroxisome Proliferator-activated Receptor delta (PPARd) Agonism
# Protocol: ERF_US_NR_hPPARD is a cell-based, single-readout assay that uses extracted gene-proteins in a cell-line assay. Measurements were taken 5 hours after chemical dosing in a 384-well plate. See PPARdelta Human NHR Cell Based Agonist Protein-Protein Interaction Assay, DiscoverX.ERF_US_NR_hPPARD is an assay component calculated from the ERF_US_NR_hPPARD assay. It is designed to measure radioligand binding using a type of binding reporter as detected by scintillation counting with radiometry technology.Data from the assay component ERF_US_NR_hPPARD was analyzed at the assay endpoint, ERF_US_NR_hPPARD, in the positive analysis fitting direction relative to DMSO as the negative control and baseline of activity. Using a type of binding reporter, gain-of-signal activity can be used to understand changes in binding as they relate to gene PPARD. To generalize the intended target to other relatable targets, this assay endpoint is annotated to the nuclear receptor intended target family, where the subfamily is non-steroidal.
# Cells were seeded in a total volume of 20 uL into white walled, 384-well microplates and incubated at 37C overnight prior to testing. Briefly, intermediate dilution of sample stocks was performed to generate 5X sample in assay buffer. 5 uL of 5X sample was added to cells and incubated at 37C for 300 minutes. […] The results are expressed as a percent efficacy of the control ligand.
# Chain of human Peroxisome Proliferator-activated Receptor delta (PPARd), PPARD (gene 5467) (Q03181 whole entry, looked up): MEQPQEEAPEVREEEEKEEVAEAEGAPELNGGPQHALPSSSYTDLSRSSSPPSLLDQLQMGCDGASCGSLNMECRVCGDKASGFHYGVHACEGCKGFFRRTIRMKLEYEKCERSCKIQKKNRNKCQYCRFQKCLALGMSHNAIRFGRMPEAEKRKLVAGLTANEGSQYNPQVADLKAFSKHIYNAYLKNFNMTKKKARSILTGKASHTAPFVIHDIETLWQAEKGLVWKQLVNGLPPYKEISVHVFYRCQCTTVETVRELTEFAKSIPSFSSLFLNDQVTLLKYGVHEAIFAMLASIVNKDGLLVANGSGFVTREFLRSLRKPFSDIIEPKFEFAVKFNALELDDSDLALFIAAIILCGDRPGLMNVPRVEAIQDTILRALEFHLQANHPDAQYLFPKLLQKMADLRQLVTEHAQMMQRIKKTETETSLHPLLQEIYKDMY
row,SMILES,outcome
1,O=C(CC(=O)C(F)(F)C(F)(F)C(F)(F)F)c1cccs1,inactive
2,O=C(O)CCC(F)(F)C(F)(F)C(F)(F)F,inactive
